In assay [1] the target is T1, Inhibitor of nuclear factor kappa-B kinase subunit epsilon (Homo sapiens) (UniProt Q14164).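 Also: reported values are averaged percent inhibition figures against human IKKε.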
T1 sequence (whole entry): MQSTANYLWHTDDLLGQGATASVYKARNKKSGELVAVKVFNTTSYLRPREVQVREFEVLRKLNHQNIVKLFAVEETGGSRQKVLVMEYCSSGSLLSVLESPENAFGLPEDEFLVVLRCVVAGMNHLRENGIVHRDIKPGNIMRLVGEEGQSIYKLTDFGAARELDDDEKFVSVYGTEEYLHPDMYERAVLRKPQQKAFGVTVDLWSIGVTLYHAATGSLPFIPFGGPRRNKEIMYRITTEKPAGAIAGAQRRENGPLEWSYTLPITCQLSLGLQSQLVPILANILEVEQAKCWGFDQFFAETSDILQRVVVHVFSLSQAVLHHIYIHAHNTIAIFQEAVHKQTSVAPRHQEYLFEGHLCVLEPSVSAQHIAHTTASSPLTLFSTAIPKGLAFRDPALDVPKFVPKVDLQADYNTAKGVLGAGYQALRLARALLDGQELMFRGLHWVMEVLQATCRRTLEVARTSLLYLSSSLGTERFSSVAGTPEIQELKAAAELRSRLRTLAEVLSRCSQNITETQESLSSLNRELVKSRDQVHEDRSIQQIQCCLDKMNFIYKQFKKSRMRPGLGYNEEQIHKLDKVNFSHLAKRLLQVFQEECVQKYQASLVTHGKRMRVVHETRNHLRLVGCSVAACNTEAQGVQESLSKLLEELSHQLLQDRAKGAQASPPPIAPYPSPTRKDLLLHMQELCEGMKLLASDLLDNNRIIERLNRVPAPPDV
As to conditions: at 1 µM.

Assay [2] addresses T2, Serine/threonine-protein kinase Nek1 (Homo sapiens) (UniProt Q96PY6).
T2 sequence (whole entry): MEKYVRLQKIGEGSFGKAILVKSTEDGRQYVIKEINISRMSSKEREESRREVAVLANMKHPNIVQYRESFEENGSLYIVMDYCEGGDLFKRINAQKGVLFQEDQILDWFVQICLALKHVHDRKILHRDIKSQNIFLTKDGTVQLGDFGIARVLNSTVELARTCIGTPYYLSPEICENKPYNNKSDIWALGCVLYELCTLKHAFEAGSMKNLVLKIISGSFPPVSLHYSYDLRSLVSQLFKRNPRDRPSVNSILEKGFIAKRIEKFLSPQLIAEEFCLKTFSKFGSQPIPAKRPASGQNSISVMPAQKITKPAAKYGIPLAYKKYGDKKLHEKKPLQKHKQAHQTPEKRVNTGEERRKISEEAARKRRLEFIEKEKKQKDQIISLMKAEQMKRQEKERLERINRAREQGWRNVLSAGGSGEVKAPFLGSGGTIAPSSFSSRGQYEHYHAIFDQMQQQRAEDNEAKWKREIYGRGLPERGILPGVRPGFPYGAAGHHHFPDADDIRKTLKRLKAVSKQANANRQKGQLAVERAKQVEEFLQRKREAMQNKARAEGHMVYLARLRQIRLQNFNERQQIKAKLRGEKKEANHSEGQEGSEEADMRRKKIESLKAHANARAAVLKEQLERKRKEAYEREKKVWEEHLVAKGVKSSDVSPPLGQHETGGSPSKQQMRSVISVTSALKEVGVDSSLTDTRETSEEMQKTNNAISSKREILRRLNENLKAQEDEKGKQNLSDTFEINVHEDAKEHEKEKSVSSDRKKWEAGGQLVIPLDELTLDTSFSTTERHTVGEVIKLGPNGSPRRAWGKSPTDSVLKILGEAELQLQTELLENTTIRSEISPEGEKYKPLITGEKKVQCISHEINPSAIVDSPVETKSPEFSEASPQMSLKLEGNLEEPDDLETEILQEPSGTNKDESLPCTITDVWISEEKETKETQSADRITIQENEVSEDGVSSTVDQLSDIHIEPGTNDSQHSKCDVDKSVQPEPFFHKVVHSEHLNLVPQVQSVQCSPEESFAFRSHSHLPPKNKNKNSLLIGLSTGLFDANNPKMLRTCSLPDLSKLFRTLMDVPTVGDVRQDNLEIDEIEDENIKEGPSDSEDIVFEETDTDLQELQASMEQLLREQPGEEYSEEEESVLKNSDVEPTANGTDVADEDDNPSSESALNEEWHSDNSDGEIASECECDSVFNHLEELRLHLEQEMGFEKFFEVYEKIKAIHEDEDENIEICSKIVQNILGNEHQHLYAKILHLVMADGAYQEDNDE
The following applies: at 0.1 µM.

Assay [3] addresses T2, Serine/threonine-protein kinase Nek1 (Homo sapiens). The following applies: at 1 µM.
For assay [4], the target named is T3, Serine/threonine-protein kinase Nek2 (Homo sapiens) (UniProt P51955).
T3 sequence (whole entry): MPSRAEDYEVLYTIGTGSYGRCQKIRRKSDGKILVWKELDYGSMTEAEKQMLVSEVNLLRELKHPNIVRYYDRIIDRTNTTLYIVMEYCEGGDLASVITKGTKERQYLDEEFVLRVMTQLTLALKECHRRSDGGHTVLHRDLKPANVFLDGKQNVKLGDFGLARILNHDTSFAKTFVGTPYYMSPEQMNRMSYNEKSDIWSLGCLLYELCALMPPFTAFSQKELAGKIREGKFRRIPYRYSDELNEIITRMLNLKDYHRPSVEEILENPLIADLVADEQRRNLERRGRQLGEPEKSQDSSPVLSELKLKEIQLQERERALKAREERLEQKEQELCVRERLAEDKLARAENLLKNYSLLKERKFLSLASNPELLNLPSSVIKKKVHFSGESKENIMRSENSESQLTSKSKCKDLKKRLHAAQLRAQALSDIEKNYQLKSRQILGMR
As to conditions: at 0.1 µM.

Assay [5] concerns the target T3, Serine/threonine-protein kinase Nek2 (Homo sapiens). The following applies: at 1 µM.
Assay [6] addresses Serine/threonine-protein kinase Nek6 (Homo sapiens) (UniProt Q9HC98). As to conditions: at 0.1 µM.
Assay [7] shares this target. The following applies: at 1 µM.
For assay [8], the target named is Serine/threonine-protein kinase Nek7 (Homo sapiens) (UniProt Q8TDX7). The following applies: at 0.1 µM.
Assay [9] has the same target. As to conditions: at 1 µM.
Assay [10] deals with T4, Serine/threonine-protein kinase Nek9 (Homo sapiens) (UniProt Q8TD19).
T4 sequence (whole entry): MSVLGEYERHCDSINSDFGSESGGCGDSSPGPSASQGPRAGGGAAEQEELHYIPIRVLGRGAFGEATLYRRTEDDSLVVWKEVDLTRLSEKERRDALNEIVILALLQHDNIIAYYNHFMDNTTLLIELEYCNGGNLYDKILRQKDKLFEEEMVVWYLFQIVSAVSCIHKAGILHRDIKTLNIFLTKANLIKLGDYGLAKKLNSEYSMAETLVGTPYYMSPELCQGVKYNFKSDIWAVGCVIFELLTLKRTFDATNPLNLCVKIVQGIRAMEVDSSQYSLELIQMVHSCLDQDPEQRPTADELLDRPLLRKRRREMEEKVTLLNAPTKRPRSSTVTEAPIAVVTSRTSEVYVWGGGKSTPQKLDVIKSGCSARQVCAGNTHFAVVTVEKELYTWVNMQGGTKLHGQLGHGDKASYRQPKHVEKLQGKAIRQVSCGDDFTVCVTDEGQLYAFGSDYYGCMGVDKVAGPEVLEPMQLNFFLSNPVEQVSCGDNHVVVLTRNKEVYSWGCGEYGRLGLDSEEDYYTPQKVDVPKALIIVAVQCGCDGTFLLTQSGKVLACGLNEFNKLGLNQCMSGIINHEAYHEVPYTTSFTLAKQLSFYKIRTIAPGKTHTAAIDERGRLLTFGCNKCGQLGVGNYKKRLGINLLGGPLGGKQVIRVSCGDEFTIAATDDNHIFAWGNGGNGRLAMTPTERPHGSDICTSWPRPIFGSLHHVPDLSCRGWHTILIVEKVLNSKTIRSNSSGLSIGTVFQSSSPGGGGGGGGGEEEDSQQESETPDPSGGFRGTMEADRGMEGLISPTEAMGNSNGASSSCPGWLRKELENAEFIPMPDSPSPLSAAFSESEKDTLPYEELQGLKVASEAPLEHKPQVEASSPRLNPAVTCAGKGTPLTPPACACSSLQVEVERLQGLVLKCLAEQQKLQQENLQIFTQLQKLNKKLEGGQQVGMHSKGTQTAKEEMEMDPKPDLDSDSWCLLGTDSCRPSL
The following applies: at 0.1 µM.

Chain of Serine/threonine-protein kinase Nek6 (Homo sapiens) (Q9HC98 whole entry): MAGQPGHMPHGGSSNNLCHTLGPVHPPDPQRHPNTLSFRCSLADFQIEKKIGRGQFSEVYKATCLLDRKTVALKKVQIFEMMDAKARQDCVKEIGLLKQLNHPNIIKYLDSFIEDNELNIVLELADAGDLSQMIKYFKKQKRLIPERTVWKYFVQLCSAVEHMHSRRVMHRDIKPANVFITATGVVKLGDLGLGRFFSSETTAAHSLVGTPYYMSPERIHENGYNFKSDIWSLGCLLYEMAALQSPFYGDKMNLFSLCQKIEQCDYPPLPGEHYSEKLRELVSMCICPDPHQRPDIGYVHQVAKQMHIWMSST
Chain of Serine/threonine-protein kinase Nek7 (Homo sapiens) (Q8TDX7 whole entry, looked up): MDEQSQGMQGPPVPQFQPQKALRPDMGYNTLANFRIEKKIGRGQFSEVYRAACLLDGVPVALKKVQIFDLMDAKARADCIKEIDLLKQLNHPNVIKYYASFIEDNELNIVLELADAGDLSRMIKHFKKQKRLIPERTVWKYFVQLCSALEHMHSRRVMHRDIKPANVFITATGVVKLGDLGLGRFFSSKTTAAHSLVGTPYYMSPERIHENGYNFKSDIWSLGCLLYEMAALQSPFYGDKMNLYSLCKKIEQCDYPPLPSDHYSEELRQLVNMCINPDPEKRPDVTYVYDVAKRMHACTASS

As to `CCn1c(-c2nonc2N)nc2c(C#CC(C)(C)O)nc(CN3CCCC3)cc21`, the inhibition in assay [1] is 30%; in [2] it was 0.5%; in [3] it was 2.97%; in assay [4], -0.01%; in assay [5], 1.09%; in assay [6] it was 1.01%. Further, the inhibition in assay [7] was -0.68%; in assay [8] it was 2.37%; in [9] it was 0.41%; in assay [10], -0.93%.
Take `COc1cc2ncn(-c3cc(OCc4ccccc4Cl)c(C(N)=O)s3)c2cc1OC`: the inhibition in assay [1] was found to be 2.71%; in assay [2] it was 3.45%; in assay [3], 15.5%; in [4], 3.49%; in [5], 37.3%; in [6], 1.95%. Further, the inhibition is -3.5% in assay [7], 4.31% in [8], 1.21% in [9] and 9.22% in assay [10].
Turning to `Cc1ccc(NC(=O)c2ccnc(N3CCCC3)c2)cc1-c1ccc(C(=O)NCC2CC2)cc1`, the inhibition in assay [1] amounted to 5.3%; in [2], 2.74%; in assay [3], 2.36%; in assay [4] it was 5.44%; in [5] it was 5.04%; in assay [6], 1.43%. The inhibition turned out to be 0.15% in assay [7], 6.37% in [8], 4.61% in assay [9] and 5.79% in assay [10].
With `Nc1nc(-c2ccc3c(c2)C(=Cc2cc(Br)c(O)c(Br)c2)C(=O)N3)cs1`, the inhibition in [1] is -0.65%; in assay [2], -0.4%; in [3], 2.14%; in assay [4], -0.41%; in assay [5], 2.78%; in assay [6] it was -0.92%. In addition, the inhibition in [7] is 3.09%; in assay [8], 2.05%; in [9] it was -1.46%; in [10], 2.02%.
As to `Cc1nn(C)c2cc(N(C)c3ccnc(Nc4cccc(S(N)(=O)=O)c4)n3)ccc12`, the inhibition came out at 4.76% in [1]; 2.28% in assay [2]; 3.95% in assay [3]; 3.82% in assay [4]; 5.14% in assay [5]; 0.43% in assay [6]. Further, the inhibition in [7] worked out at 1.3%; in [8], 5.76%; in assay [9] it was 3.53%; in [10], 8.48%.
As for `O=C1Nc2ccc(C(=O)c3ccco3)cc2C1=Cc1cc(Cl)c(O)c(Cl)c1`, the inhibition was 52% in assay [1]; 1.66% in [2]; 6.79% in [3]; 5.56% in [4]; 3.76% in assay [5]; -0.24% in assay [6]. Also, the inhibition in [7] turned out to be 0.61%; in assay [8], 3.27%; in [9], 3.97%; in assay [10] it was 6.51%.
Take `NS(=O)(=O)c1ccc(N/N=C2\C(=O)Nc3ccc(C(=O)NCCc4c[nH]cn4)cc32)cc1`: the inhibition was 19% in [1]; 2.19% in assay [2]; -1.06% in assay [3]; 5.57% in assay [4]; 5.42% in assay [5]; 3.45% in assay [6]. The inhibition in assay [7] was 1.65%; in assay [8], 4.83%; in [9], 7.05%; in assay [10], 10.2%.
Take `Cc1ccc(C(=O)NC2CCCCC2)cc1-c1ccc(C(=O)NCC2CC2)cc1`: the inhibition turned out to be 0.57% in assay [1]; 1.91% in assay [2]; 1.48% in assay [3]; 3.04% in assay [4]; 3.36% in assay [5]; 3.51% in assay [6]. Also, the inhibition in [7] was -2.96%; in assay [8] it was 4.39%; in [9] it was 3.76%; in assay [10], -0.48%.

Usually inhibition stands for the relative decrease from the control value, in per cent.

Values taken from ChEMBL document CHEMBL1961873, “Compounds: GSK PKIS; Assays: Nanosyn kinase panel” (2012).
